# Sampled rows, rich in hits. Any-hit rate of the full collection: about 11%.
# NIH3T3 tox: Cytotoxic Profiling in NIH 3T3 Cell Line of Diverse Libraries Using Quantitative High-Throughput Screening; NIH 3T3 viability, CellTiter-Glo ATP luminescence, 48-72 h; Potency, µM (titrated, usually from 96.7 µM), inactives show top-dose activity change, negative = cytotoxicity, usual class: inhibitors; hit rate 4.3% among 94,000; AID 1345082, 2018; further: nearly all actives have a fitted effect of over 55% in size
#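 NIH 3T3 cells at 400 cells/well received 23 nL of compound by pintool and were incubated 48 or 72 h at 37 °C. Viability was read as ATP-coupled CellTiter-Glo luminescence.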
# HEK cytotox: Cytotoxic Profiling in HEK 293 Cell Line of Diverse Libraries Using Quantitative High-Throughput Screening. hit rate 6.6% among 94,000. AID 1345083, 2018. HEK 293 viability, ATP luminescence (CellTiter-Glo), 48-72 h. Potency, µM (series often up to 115 µM), inactives show top-dose activity change, negative = cytotoxicity, hits mostly inhibitors; further: nearly all actives have a fitted effect of over 60% in size
#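 Viability of HEK 293 cells, plated at 250 cells/well, was judged by cellular ATP after compound treatment for 48 or 72 hr. Luminescence was imaged 10 min after CellTiter-Glo addition at room temperature.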
# hNpr1 antagonist: Natriuretic polypeptide receptor (hNpr1) antagonism - Primary qHTS; Atrial natriuretic peptide receptor 1 (Homo sapiens), P16066; HEK293 hNpr1 GloSensor cGMP, ANP-stimulated luminescence; Potency, µM (series often up to 46.3 µM), inactives show at the top dose activity change, negative = inhibition, most hits filed as inhibitors; hit rate 1.6% among 76,000; AID 1347048, 2019; calls by dose curve; further: nearly all actives have a fitted effect of over 60% in size
#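 HEK293 cells stably expressing human Npr1 and cGMP GloSensor pGS-40F, loaded 2 h with 2% GloSensor reagent, given compound 30 min at room temperature. Luminescence read before and 20 min after 0.1 nM hNppA.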
# Luciferase inh: Firefly luciferase inhibition profiling of diverse chemical library using quantitative high-throughput screening. AID 1347043, 2019. hit rate 2.5% among 76,000. purified P. pyralis luciferase, luminescence, biochemical. Luciferin 4-monooxygenase (Photinus pyralis), P08659. Potency, µM (series often up to 115 µM), actives largely listed as inhibitors; further: nearly all actives have a fitted effect of over 65% in size
# Target sequence (P08659 whole entry, looked up): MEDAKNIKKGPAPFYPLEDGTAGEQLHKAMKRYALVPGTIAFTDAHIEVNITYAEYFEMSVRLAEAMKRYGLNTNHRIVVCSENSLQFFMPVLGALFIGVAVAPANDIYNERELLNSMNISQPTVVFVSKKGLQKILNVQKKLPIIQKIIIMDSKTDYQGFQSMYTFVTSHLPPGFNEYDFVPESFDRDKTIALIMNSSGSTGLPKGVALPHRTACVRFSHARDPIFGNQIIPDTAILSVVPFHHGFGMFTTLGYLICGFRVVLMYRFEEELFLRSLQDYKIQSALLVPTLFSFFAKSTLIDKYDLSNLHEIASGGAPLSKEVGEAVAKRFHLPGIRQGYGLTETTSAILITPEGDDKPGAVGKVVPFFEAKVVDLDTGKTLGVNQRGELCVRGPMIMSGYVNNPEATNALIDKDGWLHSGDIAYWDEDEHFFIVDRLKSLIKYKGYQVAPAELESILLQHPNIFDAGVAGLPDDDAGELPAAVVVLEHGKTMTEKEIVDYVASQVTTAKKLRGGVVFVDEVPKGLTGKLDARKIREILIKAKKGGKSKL
#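 Biochemical qHTS: compound (6-point titration) added to 10uM D-luciferin plus 10uM ATP in Tris acetate pH 7.5 buffer with Mg, Tween-20 and BSA, then purified enzyme at 10nM; light output imaged.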
# Numbers without * were called inactive; i = inactive; ? = inconclusive; / = no result shown; [ ] = remark or other dose. Unless noted, the call rests on the fitted dose curve; in most records, active means well fitted curve in the direction sought with a large enough effect; inconclusive means small, poorly fitted or top-dose-only effect, or another doubt; inactive means no such curve, though single readings can be large; an effect the other way counts as inactive or inconclusive. On the % scale 0 is the no-effect control and ±100 the full control effect; potency means the concentration at half of the fitted maximal effect.
SMILES,NIH3T3 tox,HEK cytotox,hNpr1 antagonist,Luciferase inh
COc1cccc(CN2CCc3c(cc(C(=O)Nc4cccc(C)c4C)n3C)C2)c1,?,40µM*,6%,22µM*
CC(C)Cc1cc(CC2(NC3CCCCC3)COC2)no1,-19%[174 µM],-25%[230 µM],-1%[70.6 µM],i
CCCNC(=O)N1CCC(N2C(=O)[C@H](OCCOC)[C@@H]2c2ccncc2)CC1,-6%,3%,-1%,i
CN(C)c1ccc(C(=O)NC2CCN(c3cc(-c4ccccc4)[nH]n3)C2)cc1 (stereo not drawn),?,?,-10%,i
COc1cc(NC(=O)c2cc3c(N4CCSCC4)nc(C)cn3n2)cc(OC)c1OC,?,35µM*,-25%,i
CCCn1ccnc1CN1CCCC12CCN(c1ccc(C(F)(F)F)cn1)CC2,?,35µM*,-1%,i
CC(C)c1noc(CN(C)C(=O)c2cc(-c3cnn(C)c3)nc3ccccc23)n1,-10%,?,8%,?
COc1ccc(NC(=O)CCC2CCCN(S(=O)(=O)c3ccccc3)C2)cc1F (stereo not drawn),?,?,?,i
Cc1nn(-c2ccc(F)cc2)c(C)c1[C@@H]1C=C[C@@H](NC(=O)NC(C)C)C1,?,?,?,63µM*
O=C1c2c(nc(COc3cccc(C(F)(F)F)c3)n2Cc2ccccc2)NCCN1CC1CC1,35µM*,50µM*,-8%,i
CC(C)CN1C(=O)C(C)(C)[S+](=O)([O-])[C@H]2CN(c3ccc(Oc4ccccc4)cc3)C[C@@H]21,?,?,2%,i
O=C(COc1ccc(F)cc1)N1CC(Oc2ccc(-c3nc(-c4ccccc4)no3)cc2)C1,-15%,?,-3%,?
Cc1ccc(C(=O)NC(C(=O)N2CCCC2)C2CCN(C(=O)c3ccccc3F)CC2)cc1 (stereo not drawn),-23%,-3%,-8%,i
Cc1cc(-c2cc3c(cn2)CN(Cc2ccc(C(F)(F)F)cc2)CCN3)ccn1,79µM*,63µM*,28µM*,63µM*
Cc1cc(CNC(=O)C2CC(=O)N(C(C)(C)C)C2)n(C)n1 (stereo not drawn),-11%,0%,-2%,i
CC1=C[C@@H](CN2CCN(CCO)CC2)[C@H](C(C)C)C[C@H]1Cc1nnc(-c2ccncc2)o1,?,45µM*,1%,i
O=C(CC1CCCN(c2cnn(CC3CC3)c(=O)c2)C1)Nc1cccc(F)c1 (stereo not drawn),22µM*,?,1%,i
Cc1cccc(-c2noc(CCC(=O)N3CCC(C)(c4noc(-c5ccncc5)n4)CC3)n2)c1,?,?,?,i
COc1ccc(CN2CCC(O)(c3csc(CN4CCN(C)CC4)n3)CC2)cc1,89µM*,100µM*,1%[70.6 µM],i
O=C(c1nnc(COc2ccc(F)c(F)c2)n1-c1ccccc1)N1CCC[C@@H]1C(c1ccccc1)c1ccccc1,4.5µM*,?,-6%,i
COc1ccc(-c2[nH]nc3ncc(-c4cccnc4OC)nc23)c(C)c1,?,100µM*,-2%[70.6 µM],i
COc1ccc(-c2cc3c(ccn3C)c(C(=O)NCCc3cnc[nH]3)n2)cn1,25µM*,?,3%[70.6 µM],i
Cc1ncccc1-c1nc2cc(C(=O)NC3CC3)ccc2o1,89µM*,?,/,/
CN1c2cc(C(=O)Nc3ccc(C(N)=O)cc3)ccc2C(=O)N2CCCCC21 (stereo not drawn),?,-5%,0%,i
COc1ccc(-c2cc(N3CCC(NC(=O)c4cccc(Br)c4)C3)n[nH]2)cc1 (stereo not drawn),?,?,-14%,i
O=C(CCc1cccnc1)N1CC(CNc2ccccc2)C2(C1)CN(c1ccccc1)C2 (stereo not drawn),?,?,-14%[70.6 µM],i
Cc1cccc(NC(=O)N2CCc3nnc(C4CC4)n3CC2)c1,i,2%,-1%,i
Cc1ccc(C(=O)N2CCCn3cc(-c4ccccc4F)nc32)cn1,-1%,-23%,3%,i
CC(Cn1cncn1)C(=O)N1CCC2(CC1)CN(CCOc1ccccc1)C(=O)O2 (stereo not drawn),-2%,-2%,15%,i
CN(C)c1cccc(C(=O)Nc2ncc(-c3cccc(F)c3)c3c2OCC3)c1,?,?,-12%[70.6 µM],i

# Compound activity (PubChem)
